From the supplement of paper PMC10849652
The full data set covers some 8,800 targets. This sample favours those with a hit. About 0.5% of all pairs of compound and target were hits. A number with no mark means an inactive call.

compound: c1ccc([C@@H]2C[C@H]2NC2CCNCC2)cc1; experiment: log2 fold change, soluble protein after heating vs DMSO (PISA); higher = thermal stabilisation; K562 lysate, 10 uM; active = over 0.2 and 3.5 SD of the protein, either way, in both replicates (recomputed)
Method in brief: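 Pellets of K562 cells were dounce-homogenised in PBS pH 7.4 with 1 mM MgCl2, and the crude extract was held at 1 mg/mL protein for a 30 min treatment with 10 μM compound. Aliquots were heated for 3 min over 48°C-58°C and pooled before NP-40 was added to 0.5% at 4°C. The supernatant from 21,000xg for 90 min was quantified by TMTpro 16plex LC-MS/MS with channel sums equalised. Values are reported from duplicates as log-two fold change in thermal stability relative to solvent controls.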

UniProt P27816, sequence (P27816 whole entry, looked up): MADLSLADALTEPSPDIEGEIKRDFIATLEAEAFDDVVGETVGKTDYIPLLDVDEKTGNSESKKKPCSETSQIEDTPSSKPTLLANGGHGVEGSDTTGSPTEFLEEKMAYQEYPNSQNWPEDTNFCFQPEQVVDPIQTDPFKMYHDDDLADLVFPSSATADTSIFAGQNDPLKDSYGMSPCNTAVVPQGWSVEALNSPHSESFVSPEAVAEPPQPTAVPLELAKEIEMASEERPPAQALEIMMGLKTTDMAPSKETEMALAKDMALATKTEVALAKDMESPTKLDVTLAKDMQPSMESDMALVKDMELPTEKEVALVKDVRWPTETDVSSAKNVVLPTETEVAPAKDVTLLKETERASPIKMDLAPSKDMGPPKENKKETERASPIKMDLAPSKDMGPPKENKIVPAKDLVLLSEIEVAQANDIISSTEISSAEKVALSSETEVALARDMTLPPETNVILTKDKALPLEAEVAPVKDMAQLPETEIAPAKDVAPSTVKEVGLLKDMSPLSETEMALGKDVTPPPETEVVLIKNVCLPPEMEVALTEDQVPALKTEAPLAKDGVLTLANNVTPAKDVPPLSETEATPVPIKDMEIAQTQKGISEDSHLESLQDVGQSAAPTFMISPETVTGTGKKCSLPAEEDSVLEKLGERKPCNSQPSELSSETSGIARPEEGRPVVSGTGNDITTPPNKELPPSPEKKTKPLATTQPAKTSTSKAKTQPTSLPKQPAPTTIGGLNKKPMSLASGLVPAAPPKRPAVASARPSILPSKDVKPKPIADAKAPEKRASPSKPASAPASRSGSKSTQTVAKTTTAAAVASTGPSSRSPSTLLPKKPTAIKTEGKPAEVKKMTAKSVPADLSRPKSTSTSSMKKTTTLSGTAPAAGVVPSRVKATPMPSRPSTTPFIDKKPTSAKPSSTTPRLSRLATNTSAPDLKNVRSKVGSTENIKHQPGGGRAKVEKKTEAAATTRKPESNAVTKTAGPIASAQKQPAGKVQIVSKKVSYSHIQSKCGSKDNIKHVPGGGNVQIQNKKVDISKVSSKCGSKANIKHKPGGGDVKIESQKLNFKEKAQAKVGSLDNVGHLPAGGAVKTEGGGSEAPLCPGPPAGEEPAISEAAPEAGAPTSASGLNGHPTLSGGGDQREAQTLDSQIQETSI
UniProt O14733, sequence (O14733 whole entry, looked up): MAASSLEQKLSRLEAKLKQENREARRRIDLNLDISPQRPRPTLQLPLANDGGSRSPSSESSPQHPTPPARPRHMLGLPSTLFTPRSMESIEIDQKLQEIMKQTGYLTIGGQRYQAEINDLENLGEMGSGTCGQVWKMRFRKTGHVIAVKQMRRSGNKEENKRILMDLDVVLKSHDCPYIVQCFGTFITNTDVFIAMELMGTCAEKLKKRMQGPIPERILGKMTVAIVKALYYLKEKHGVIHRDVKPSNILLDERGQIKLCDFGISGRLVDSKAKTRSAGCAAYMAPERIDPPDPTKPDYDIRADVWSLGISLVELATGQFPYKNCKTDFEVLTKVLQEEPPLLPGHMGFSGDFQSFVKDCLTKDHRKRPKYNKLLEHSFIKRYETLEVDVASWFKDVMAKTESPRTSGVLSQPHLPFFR
UniProt Q96IZ6, sequence (Q96IZ6 whole entry, looked up): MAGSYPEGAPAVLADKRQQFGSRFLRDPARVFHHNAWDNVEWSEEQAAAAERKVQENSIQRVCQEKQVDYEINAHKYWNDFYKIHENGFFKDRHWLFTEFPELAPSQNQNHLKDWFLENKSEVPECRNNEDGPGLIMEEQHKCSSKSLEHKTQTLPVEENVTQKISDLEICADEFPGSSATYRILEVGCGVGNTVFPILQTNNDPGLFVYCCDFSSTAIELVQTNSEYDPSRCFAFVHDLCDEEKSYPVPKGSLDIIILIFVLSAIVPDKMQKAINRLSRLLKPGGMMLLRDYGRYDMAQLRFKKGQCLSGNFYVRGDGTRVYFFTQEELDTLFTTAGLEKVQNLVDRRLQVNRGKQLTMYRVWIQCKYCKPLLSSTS
UniProt P49137, sequence (P49137 whole entry, looked up): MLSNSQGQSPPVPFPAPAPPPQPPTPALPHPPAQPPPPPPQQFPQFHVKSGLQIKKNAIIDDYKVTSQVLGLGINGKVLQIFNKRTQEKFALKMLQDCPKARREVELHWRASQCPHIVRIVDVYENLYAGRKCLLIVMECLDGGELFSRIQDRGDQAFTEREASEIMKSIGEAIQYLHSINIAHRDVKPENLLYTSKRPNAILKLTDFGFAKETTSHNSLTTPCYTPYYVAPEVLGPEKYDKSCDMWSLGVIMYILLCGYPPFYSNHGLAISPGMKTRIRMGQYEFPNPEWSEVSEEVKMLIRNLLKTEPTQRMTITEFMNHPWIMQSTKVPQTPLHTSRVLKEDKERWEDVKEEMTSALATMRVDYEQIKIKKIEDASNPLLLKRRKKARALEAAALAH
UniProt Q9UBB5, sequence (Q9UBB5 whole entry, looked up): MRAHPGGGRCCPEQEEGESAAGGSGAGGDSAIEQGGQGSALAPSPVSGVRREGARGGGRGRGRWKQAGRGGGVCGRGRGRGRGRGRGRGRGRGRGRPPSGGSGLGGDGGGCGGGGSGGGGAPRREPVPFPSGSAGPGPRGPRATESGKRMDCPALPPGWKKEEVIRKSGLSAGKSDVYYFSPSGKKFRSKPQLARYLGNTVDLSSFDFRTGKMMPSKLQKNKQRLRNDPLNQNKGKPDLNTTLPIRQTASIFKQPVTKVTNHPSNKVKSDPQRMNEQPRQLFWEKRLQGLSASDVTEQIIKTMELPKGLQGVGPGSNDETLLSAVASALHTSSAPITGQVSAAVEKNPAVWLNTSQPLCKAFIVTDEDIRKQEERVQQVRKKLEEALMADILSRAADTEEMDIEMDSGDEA
UniProt Q6ZWT7, sequence (Q6ZWT7 whole entry, looked up): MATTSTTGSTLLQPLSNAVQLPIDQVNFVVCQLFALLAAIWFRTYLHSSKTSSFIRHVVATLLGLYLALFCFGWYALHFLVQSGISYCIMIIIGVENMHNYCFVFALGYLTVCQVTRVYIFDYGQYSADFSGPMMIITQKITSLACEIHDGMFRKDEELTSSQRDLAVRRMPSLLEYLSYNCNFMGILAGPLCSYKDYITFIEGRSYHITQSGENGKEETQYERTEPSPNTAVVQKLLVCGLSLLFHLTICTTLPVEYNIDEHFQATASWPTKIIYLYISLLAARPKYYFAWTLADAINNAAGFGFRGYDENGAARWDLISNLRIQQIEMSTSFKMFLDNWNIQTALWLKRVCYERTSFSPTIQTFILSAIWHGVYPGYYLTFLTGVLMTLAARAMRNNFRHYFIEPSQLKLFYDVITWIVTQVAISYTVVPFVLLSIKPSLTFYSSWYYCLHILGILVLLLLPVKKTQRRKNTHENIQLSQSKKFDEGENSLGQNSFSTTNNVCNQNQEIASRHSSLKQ
UniProt Q96II8, sequence (Q96II8 whole entry, looked up): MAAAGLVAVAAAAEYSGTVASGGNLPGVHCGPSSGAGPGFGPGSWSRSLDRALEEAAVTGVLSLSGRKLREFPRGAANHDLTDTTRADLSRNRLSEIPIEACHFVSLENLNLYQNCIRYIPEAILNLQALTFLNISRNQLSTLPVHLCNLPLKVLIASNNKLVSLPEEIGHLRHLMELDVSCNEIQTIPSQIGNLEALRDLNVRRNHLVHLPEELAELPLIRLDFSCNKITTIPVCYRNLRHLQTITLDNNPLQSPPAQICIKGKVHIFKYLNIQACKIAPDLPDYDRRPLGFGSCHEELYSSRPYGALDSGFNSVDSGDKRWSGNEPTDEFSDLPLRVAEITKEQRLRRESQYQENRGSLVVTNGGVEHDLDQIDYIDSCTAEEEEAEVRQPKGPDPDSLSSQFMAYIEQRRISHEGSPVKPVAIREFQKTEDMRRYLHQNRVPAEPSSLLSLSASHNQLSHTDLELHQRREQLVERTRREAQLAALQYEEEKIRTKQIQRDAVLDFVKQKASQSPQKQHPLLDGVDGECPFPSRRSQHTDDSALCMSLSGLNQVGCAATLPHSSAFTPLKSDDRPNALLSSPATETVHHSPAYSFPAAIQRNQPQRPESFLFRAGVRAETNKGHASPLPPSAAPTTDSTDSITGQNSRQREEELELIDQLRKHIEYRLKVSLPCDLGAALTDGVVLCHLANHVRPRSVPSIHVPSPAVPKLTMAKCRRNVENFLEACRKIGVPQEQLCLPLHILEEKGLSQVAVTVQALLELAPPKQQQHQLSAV
UniProt Q9BPX6, sequence (Q9BPX6 whole entry, looked up): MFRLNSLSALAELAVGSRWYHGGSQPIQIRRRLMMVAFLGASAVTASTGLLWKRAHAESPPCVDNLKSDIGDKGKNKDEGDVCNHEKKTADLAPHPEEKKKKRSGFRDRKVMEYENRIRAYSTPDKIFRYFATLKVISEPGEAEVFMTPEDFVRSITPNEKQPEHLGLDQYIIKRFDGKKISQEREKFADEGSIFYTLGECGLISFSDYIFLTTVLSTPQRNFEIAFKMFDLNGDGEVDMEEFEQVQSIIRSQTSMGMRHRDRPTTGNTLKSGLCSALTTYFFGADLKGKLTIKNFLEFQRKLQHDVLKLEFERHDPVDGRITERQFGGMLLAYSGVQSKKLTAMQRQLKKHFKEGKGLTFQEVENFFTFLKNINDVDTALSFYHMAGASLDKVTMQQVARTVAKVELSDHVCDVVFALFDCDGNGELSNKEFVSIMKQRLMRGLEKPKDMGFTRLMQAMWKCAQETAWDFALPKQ
UniProt Q7Z3D4, sequence (Q7Z3D4 whole entry, looked up): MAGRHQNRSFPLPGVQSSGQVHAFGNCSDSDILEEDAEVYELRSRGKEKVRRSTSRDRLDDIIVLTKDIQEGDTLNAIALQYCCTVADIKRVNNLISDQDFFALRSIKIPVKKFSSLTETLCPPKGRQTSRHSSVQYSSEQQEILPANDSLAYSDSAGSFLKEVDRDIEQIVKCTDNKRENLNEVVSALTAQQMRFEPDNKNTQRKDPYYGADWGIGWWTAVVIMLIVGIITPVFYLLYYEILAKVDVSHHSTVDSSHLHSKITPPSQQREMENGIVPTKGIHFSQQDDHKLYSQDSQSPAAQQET
UniProt P10620, sequence (P10620 whole entry, looked up): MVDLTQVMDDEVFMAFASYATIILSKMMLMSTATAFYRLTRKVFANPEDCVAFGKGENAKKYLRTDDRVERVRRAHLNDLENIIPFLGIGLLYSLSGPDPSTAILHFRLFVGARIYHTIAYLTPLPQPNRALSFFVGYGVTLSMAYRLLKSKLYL

Row | Target | log2 fold change
1 | MBOAT2 (UniProt Q6ZWT7) | -0.017
2 | KIFC1 (UniProt Q9BW19) | 0.029
3 | LSM8 (UniProt O95777) | -0.029
4 | MAP4 (UniProt P27816) | -0.043
5 | MPZL1 (UniProt O95297) | 0.125
6 | MAP2K4 isoform 2 (UniProt P45985) | 0.188
7 | MLLT11 (UniProt Q13015) | 0.003
8 | KPNA4 (UniProt O00629) | -0.169
9 | MBD2 (UniProt Q9UBB5) | 0.027
10 | MANEA (UniProt Q5SRI9) | -0.161
11 | MAP2K3 isoform 3 (UniProt P46734) | -0.006
12 | KLC2 (UniProt Q9H0B6) | 0.122
13 | MAP7D3 (UniProt Q8IWC1) | -0.05
14 | MGST1 (UniProt P10620) | 0.022
15 | MLST8 (UniProt Q9BVC4) | 0.011
16 | KIF4A (UniProt O95239) | 0.005
17 | MICU2 (UniProt Q8IYU8) | -0.002
18 | LRCH3 (UniProt Q96II8) | -0.028
19 | KIF26A (UniProt Q9ULI4) | -0.018
20 | MGAT5 (UniProt Q09328) | 0.083

Row | Target | log2 fold change
21 | MPI (UniProt P34949) | 0.083
22 | METTL2A (UniProt Q96IZ6) | 0.106
23 | KMT2A isoform 3 (UniProt Q03164) | 0.016
24 | LYSMD3 (UniProt Q7Z3D4) | -0.084
25 | L3HYPDH (UniProt Q96EM0) | 0.01
26 | LIMK1 (UniProt P53667) | 0.007
27 | MED17 (UniProt Q9NVC6) | 0.02
28 | MAD2L1BP isoform 3 (UniProt Q15013) | -0.006
29 | MRPL12 (UniProt P52815) | 0.047
30 | MAP2K7 isoform 4 (UniProt O14733) | 0.079
31 | LUC7L (UniProt Q9NQ29) | 0.055
32 | MAPKAPK2 (UniProt P49137) | -0.051
33 | MRPL19 (UniProt P49406) | 0.019
34 | MICU1 isoform 3 (UniProt Q9BPX6) | 0.196
35 | MAT2B (UniProt Q9NZL9) | -0.002
36 | KPNA2 (UniProt P52292) | 0.06
37 | KIF11 (UniProt P52732) | 0
38 | KLHL36 (UniProt Q8N4N3) | 0.074
39 | MRPL46 (UniProt Q9H2W6) | 0.199
